Most compounds without a hit are left out; they make up all but 8.7% or so of the library.
VACV Venus inh: inhibitors of vaccinia virus (Venus reporter). Potency, µM (series often up to 36.5 µM), for the others: at the top dose activity change, negative = inhibition, usual class: inhibitors. hit rate 0.46% among 330,000. Vaccinia virus Venus reporter expression, fluorescence; calls by dose curve; tested in A549 cells; also: nearly all actives have a fitted effect of over 30% in size
AMA1 RON2 block: inhibitors of Plasmodium falciparum AMA1-RON2 interaction; AlphaScreen AMA1-biotinylated RON2 peptide binding; Potency, µM (titrated, usually from 58.2 µM), inactives show at the top dose activity change, negative = inhibition, hits mostly inhibitors; hit rate 0.2% among 360,000;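 also: 0% = vehicle wells and -100% = peptide control; nearly all actives have a fitted effect of over 45% in size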
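AMA1 (3D7) with his tag at 25 nM final met compounds first, then biotinylated RON2 peptide at 25 nM; detection used donor plus acceptor beads, 10 µg/mL apiece, read by AlphaScreen after 30 min at room temperature.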
VACV mCherry inh: inhibitors of vaccinia virus infection (mCherry reporter signal) | Vaccinia virus mCherry reporter infection, fluorescence | Potency, µM (series often up to 36.5 µM), for inactives: at the highest dose activity change, negative = inhibition, hits mostly inhibitors | hit rate 0.63% among 310,000; calls by dose curve; tested in A549 cells; also: nearly all actives have a fitted effect of over 35% in size
Pf growth 48h: inhibits P. falciparum growth in the first generation, 48 h. P. falciparum luciferase growth in erythrocytes, 48 h. Potency, µM (highest dose often 28.7 µM), inactives show at the top dose activity change, negative = inhibition, most hits filed as inhibitors. hit rate 5.9% among 310,000
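Here the parasites carry a stable luciferase gene and grow inside erythrocytes in Albumax-based RPMI medium with compound for one erythrocytic cycle. Activity is scored as loss of luminescent signal.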
Pf growth 96h: inhibits malaria parasite growth, 96 h; P. falciparum luciferase reporter growth, 96 h; hit rate 6.9% among 320,000; Potency, µM (series often up to 28.7 µM), inactives show at the top dose activity change, negative = inhibition, usual class: inhibitors
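Two-generation exposure (96 h) targets delayed-death phenotype. Reporter parasites carrying integrated firefly luciferase, in red cells at 2% hematocrit and 0.05% parasitemia final, kept at 37 C, 5% CO2; luminescence loss indicates inhibition.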
The depositor's hits bear a star; i = inactive; ? = inconclusive; nt = no result shown. Unless noted, calls follow the shape of the dose curve; as a rule, active = well fitted curve in the direction sought with a large enough effect; inconclusive = small, poorly fitted or top-dose-only effect, or another doubt; inactive = no such curve, though single readings can be large; an effect the other way counts as inactive or inconclusive. Unless noted, % is scaled to controls: 0 for no effect and ±100 for the full control effect; potency is read from the fitted curve at half-maximal effect.

SMILES | VACV Venus inh | AMA1 RON2 block | VACV mCherry inh | Pf growth 48h | Pf growth 96h
Cc1cccc(NC(=O)Nc2ccccn2)c1C | -10.6% | -14.3% | -12.7% | 88.5% | 78.8%
CC(=O)c1ccc(N2CCN(C(=O)c3cc4c(C)nc5ccccc5c4o3)CC2)cc1 | nt | -0.6% | nt | 5.1% | ?
C=CCn1c(=NC(=O)C2COc3ccccc3O2)sc2cccc(OC)c21 (stereo not given) | nt | 14.4% | nt | 7.38µM* | 1.17µM*
COCCCNC(=O)c1sc2nc3n(c(=O)c2c1C)CCC3 | -0.2% | nt | 4.2% | nt | nt
O=C(NCc1ccccc1)C(=O)NCC1COc2ccccc2O1 (stereo not given) | ? | 1.7% | ? | 1.4% | 13.7%
Fc1ccc(C(NCCc2ccccc2)c2nnc(-c3ccccc3Cl)o2)cc1 (stereo not given) | -2.6% | nt | -10.1% | nt | nt
CC(C)CN1CN(Cc2ccco2)CNC1=S | -6.2% | -1.2% | i | 0.4% | 53.9%
CCc1ccc(C(=O)c2cn(CC(=O)Nc3cccc(C)c3C)c3nc(C)ccc3c2=O)cc1 | 4.1% | nt | 9.6% | nt | nt
CNC(=O)c1c(N)sc2c1CCCCC2 | nt | nt | nt | nt | 10.4µM*
Cc1cc[n+](CC(=O)c2ccc(NC(=O)c3ccccc3)cc2)cc1 | nt | -0.4% | nt | ? | 15.5%
COc1cc(/C=C2/CCC/C(=C\c3cc(O)c(OC)c(Cl)c3)C2=O)cc(Cl)c1O | nt | -24.3% | nt | ? | 0.131µM*
CNC(=S)N/N=C(\C)c1ccc(N2CCOCC2)cc1 | nt | 82.5% | nt | -3.8% | 10.4µM*
COC(=O)c1cc(NS(=O)(=O)c2ccc(N3CCOCC3)c(N)c2)cc(C(=O)OC)c1 | -25.7% | -2.7% | -15.9% | ? | 4.15µM*
COc1cccc(-c2nc(N3CCCC3)c3ccccc3n2)c1O | -8.3% | 11.2% | -10.0% | 0.0% | 18.2%
CCOC(=O)C1(N(CC)CC)Sc2cc(C)ccc2NC1=O (stereo not given) | ? | 0.0% | ? | ? | 5.86µM*
COc1ccc(Nc2cc(C)nc3nc(C)nn23)cc1Cl | -5.9% | 7.4% | -12.1% | nt | 3.1%
Cc1ccc(-c2cc(C(=O)Nc3ccncc3)c3ccccc3n2)cc1 | 0.9% | 0.1% | -10.0% | 1.65µM* | 1.47µM*
CCOC(=O)CN1C(=O)N[C@@H](CCc2ccccc2)[C@@H](C(=O)OC)[C@H]1C | -15.6% | 14.2% | -13.7% | nt | nt
Cc1ccc(S(=O)(=O)/N=C2\CN(C)C(=O)N2C)cc1 | -17.7% | -12.4% | -5.1% | 4.9% | 4.65µM*
Cc1ccc(C2N=C(N)Nc3nc(=O)c4ccccc4n32)cc1 (stereo not given) | nt | 6.6% | nt | ? | 9.28µM*
O=C(CSc1nc2c([nH]c3ccccc32)c(=O)n1-c1ccccc1F)Nc1cccc(C(F)(F)F)c1 | -23.6% | nt | -13.2% | nt | nt
Cc1cc(/C=C2\SC(=S)NC2=O)c(C)n1-c1ccccc1 | 7.8% | -23.8% | -22.5% | 112.0% | -7.0%
Cc1cc[n+](CC(=O)c2ccc(NC(=O)c3ccccc3)cc2)c2ccccc12 | nt | -25.7% | nt | 1.65µM* | ?
COc1ccc(CC2NC[C@H](O)[C@H]2OC(C)=O)cc1 (stereo not given in full) | 1µM* | nt | 0.794µM* | nt | nt
c1ccc(-n2ncc3c(NCc4ccc5c(c4)OCO5)ncnc32)cc1 | -6.6% | -1.8% | -4.5% | -1.1% | ?
SMILES | VACV Venus inh | AMA1 RON2 block | VACV mCherry inh | Pf growth 48h | Pf growth 96h
CC(C)c1ccc(C(=O)Nc2ccc(-c3nc4ccccc4s3)c(Cl)c2)cc1 | -25.0% | nt | -24.4% | nt | nt
COc1ccccc1CN1CCOc2ccc(CN3CCC(Oc4cccnc4)CC3)cc2C1 | 1.9% | nt | -19.6% | nt | nt
CC(C)=C1CCC(C)CC1=NNC(N)=S (stereo not given) | -15.5% | 28.4% | -13.6% | nt | nt
O=c1cc(/C=C/c2ccc([N+](=O)[O-])cc2)c2ccccc2[nH]1 | -13.3% | nt | i | nt | nt
Oc1cccc(Nc2nc(O)c(/C=C3\C=Nc4ccccc43)s2)c1 | 49.8% | -12.8% | ? | 30.2% | -16.3%
CCn1ccnc1CN(C)Cc1cn[nH]c1-c1ccc(F)cc1F | -18.4% | 54.1% | -1.2% | 9.1% | 11.7µM*
COc1ccc(-c2onc(C)c2-c2ccccc2)c(O)c1 | ? | -10.3% | ? | nt | -20.9%
O=C1N(c2ccccc2C(F)(F)F)O[C@]1(c1ccccc1)C1CCCC1 | ? | 41.8% | ? | 1.65µM* | 1.31µM*
COc1ccc(-n2nnnc2SCC#CCO)cc1 | nt | -0.9% | nt | -6.1% | 0.465µM*
O=C(CSc1nccn1-c1ccc(F)cc1)Nc1nc2ccccc2s1 | -12.3% | nt | -0.9% | nt | nt
CCOC(=O)c1cccc(NC(=O)CC2C(=O)N(c3ccc(F)cc3)C(=O)N2C(C)C)c1 (stereo not given) | -8.6% | nt | -2.4% | nt | nt
CC1=C(C(=O)OC2CCCCCC2)C(c2ccc(Cl)cc2Cl)CC(=O)N1 (stereo not given) | 0.8% | nt | 8.1% | nt | nt
COc1cc(O)c(C(CCN2CCOCC2)c2ccc(N(C)C)cc2)c(OC)c1 (stereo not given) | -13.8% | 20µM* | ? | 4.65µM* | 7.38µM*
CCOC(=O)c1c(CSc2nc(C)cc(C)c2C#N)n(C)c2cc(Br)c(OC(C)=O)cc12 | -0.9% | 4.2% | -8.6% | ? | ?
COc1cccc(-c2nc(NC(C)(C)C)c3ccccc3n2)c1O | nt | -19.5% | nt | 10.4µM* | ?
COc1ccc(C2C(C(=O)OC3CCCCC3)=C(C)Nc3nnnn32)c(OC)c1OC (stereo not given) | -14.9% | 6.4% | i | 9.28µM* | 5.3%
CC(=O)N1c2ccccc2C(=O)C1N1CCN(c2cccc(C(F)(F)F)c2)CC1 (stereo not given) | -13.5% | nt | -12.8% | nt | nt
O=[N+]([O-])c1ccc(/C=N\NS(=O)(=O)c2ccc(F)cc2)o1 | -11.0% | -12.2% | -3.2% | 21.6% | -3.4%
CCCCS/C(=C(/C#N)C(N)=O)c1cc2c([nH]1)CCCC2 | nt | ? | nt | 2.94µM* | nt
COc1ccc(-c2csc3nc(C)nc(N4CCN(C(C)=O)CC4)c23)cc1OC | -10.0% | 4.1% | -15.2% | 4.15µM* | 4.6%
Cc1cc(N(C)C)nc(Nc2ccccc2)n1 | nt | -8.3% | nt | 13.1µM* | 11.7µM*
COc1ccc(/C=N\NC(=O)c2ccccc2)cc1COc1ccccc1 | -23.0% | 15.3% | -22.1% | ? | 11.7µM*
COc1ccc(CN2C(=O)C(Cc3ccccc3)Nc3ncnc(N4CCc5ccccc5C4)c32)cc1 (stereo not given) | nt | nt | nt | 7.38µM* | 5.22µM*
COc1cccc(CSc2nnnn2-c2ccc(O)cc2)c1 | -22.9% | -9.3% | -20.4% | 9.28µM* | ?
Cc1cccc(C(=O)c2c(N)sc3c2CCCC3)c1 | -4.5% | -6.2% | -2.2% | ? | 14.7µM*

Bioassay records as filed in PubChem BioAssay.
